In the library only some 4.6% were active in any assay of this set; here they are far more common.
KKLEB tox: counter-screen for CF NF-kB inhibitors: cytotoxicity | KKLEB CF airway cells viability, ATPlite luminescence, overnight; active compounds read low; cells stimulated with P. aeruginosa culture filtrate | 360,000 tested, 0.36% active | activity change (cytotoxicity), % at 5 µM;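 active means corrected activity change at or below -50% at 5 µM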
HIF-2a block: inhibitors of HIF-2a | 360,000 tested, 0.72% active | inhibition, % at 18.8 µM | 786-0 RCC cells HIF-2a reporter, luciferase luminescence, overnight;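 active means inhibition of the luminescence signal of 40% or more relative to plate controls, in a single-dose primary screen at 18.75 µM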
ABHD5 PLIN5 PPI: inhibitors of human ABHD5-perilipin-5 interaction; Q00G26+Q8WTS1; Split G. princeps luciferase complementation, luminescence, 4 h; inhibition, % at 4 µM; 360,000 tested, 0.78% active;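 active means inhibition above the mean inhibition across every tested compound plus 3 SD, cut at about 22% in these data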;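 further: 0% = DMSO only wells and the 100% control is not disclosed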
CF NFkB inh: blocks PAF-induced NF-kB reporter in cystic fibrosis cells; KKLEB NF-kB-GFP reporter, GFP fluorescence overnight; inhibition, % at 5 µM; 360,000 tested, 0.86% active; AID 588850;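 active means at least 50% inhibition at 5 µM, scaled per plate between neutral and stimulator controls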;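 further: PAF is a Pseudomonas aeruginosa culture filtrate used as stimulus; plate controls were PAF-stimulated DMSO wells for no effect and unstimulated DMSO wells for full effect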
Mdm2 MdmX PPI: inhibitors of human Mdm2/MdmX interaction | 330,000 tested, 3% active | AID 485346 | inhibition, % at 8 µM | SaOS-2 split-luciferase Mdm2/MdmX complementation, luminescence | O15151+Q00987;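 active means inhibition of at least 50% at 8 µM in the primary screen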
Target sequence (O15151 whole entry, looked up): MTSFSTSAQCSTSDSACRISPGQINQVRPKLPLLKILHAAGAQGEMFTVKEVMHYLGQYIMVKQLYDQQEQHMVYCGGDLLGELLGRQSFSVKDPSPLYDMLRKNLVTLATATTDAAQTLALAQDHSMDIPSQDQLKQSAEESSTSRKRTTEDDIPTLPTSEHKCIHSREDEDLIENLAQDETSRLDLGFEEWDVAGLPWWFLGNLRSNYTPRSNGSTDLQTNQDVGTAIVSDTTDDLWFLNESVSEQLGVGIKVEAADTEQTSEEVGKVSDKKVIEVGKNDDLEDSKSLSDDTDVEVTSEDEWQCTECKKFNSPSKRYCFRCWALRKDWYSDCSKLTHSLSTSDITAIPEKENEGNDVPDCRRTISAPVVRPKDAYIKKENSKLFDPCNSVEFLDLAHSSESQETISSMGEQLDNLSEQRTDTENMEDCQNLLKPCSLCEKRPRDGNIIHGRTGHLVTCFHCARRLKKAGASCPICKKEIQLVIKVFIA
Target sequence (Q00987 whole entry, looked up): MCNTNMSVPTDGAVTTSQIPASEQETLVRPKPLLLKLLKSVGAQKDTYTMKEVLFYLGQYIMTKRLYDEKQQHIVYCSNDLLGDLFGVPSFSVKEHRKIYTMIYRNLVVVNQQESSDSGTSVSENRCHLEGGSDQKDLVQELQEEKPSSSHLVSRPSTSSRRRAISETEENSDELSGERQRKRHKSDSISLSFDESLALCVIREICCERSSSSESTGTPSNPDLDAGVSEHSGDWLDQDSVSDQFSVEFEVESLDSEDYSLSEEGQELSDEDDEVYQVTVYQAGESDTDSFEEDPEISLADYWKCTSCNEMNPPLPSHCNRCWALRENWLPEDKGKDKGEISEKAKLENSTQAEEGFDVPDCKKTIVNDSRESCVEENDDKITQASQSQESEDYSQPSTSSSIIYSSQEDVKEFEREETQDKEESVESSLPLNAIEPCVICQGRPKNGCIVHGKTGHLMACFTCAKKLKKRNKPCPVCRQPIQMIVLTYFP
Peg3 promoter: inhibitors of Peg3 promoter | inhibition, % at 20 µM | 360,000 tested, 1.7% active | HeLa PEG-Prom luciferase reporter, luminescence, overnight;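 active means inhibition of at least 50% at 20 µM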
* = called active by the depositor; x = no result shown.

SMILES | KKLEB tox | HIF-2a block | ABHD5 PLIN5 PPI | CF NFkB inh | Mdm2 MdmX PPI | Peg3 promoter
N#Cc1ccccc1OCC(=O)N(Cc1nnc(-c2ccccc2Cl)o1)C1CC1 | 3 | -12 | -3 | 14 | 3 | -3
Cc1cc(Cl)ccc1N(CC(=O)NCc1ccc2c(c1)OCO2)S(C)(=O)=O | 5 | 14 | 1 | -22 | 13 | 16
NC(Cc1ccc(C(F)(F)F)cc1)c1csc(Nc2ccccn2)n1 (stereo not drawn) | -7 | 1 | -10 | -3 | x | 105*
Cc1sc(NC(=O)c2ccco2)nc1-c1ccccc1 | -10 | -160 | 1 | 19 | -175 | -233
COc1ccc(-n2sc3c(c2=S)-c2cc(OC)ccc2NC3(C)C)cc1 | -8 | 41* | -11 | 9 | 28 | 8
C[C@H]1CN([C@@H](C)CO)C(=O)c2cc(Br)cnc2O[C@H]1CN(C)C(=O)c1ccccn1 | 4 | 10 | 8 | 0 | x | -14
COC(=O)c1cc2c(n1S(=O)(=O)c1ccc(C)cc1)C(=O)C(=O)c1[nH]cc(C(=O)OCc3ccccc3)c1-2 | -69* | 33 | -30 | 85* | x | 89*
COc1cc(C(=O)NC(C)c2cc(C)ccc2C)ccc1OCC(=O)N1CCOCC1 (stereo not drawn) | 15 | 10 | -2 | -1 | 19 | 7
CCc1cc(=O)oc2c(C)c(OC(C)C(=O)NCCCn3ccnc3)ccc12 (stereo not drawn) | 8 | 3 | 11 | 14 | -10 | 11
O=C(Cn1nnc(-c2ccccc2)n1)N/N=C/c1cc([N+](=O)[O-])c(Cl)cc1Cl | 7 | 26 | 4 | -13 | -25 | 50*
O=C(CCl)NNC(=O)c1c(O)c2ccccc2[nH]c1=O | -3 | -26 | 3 | -9 | 9 | 58*
O=C(Nc1nc(-c2nc3ccccc3s2)cs1)c1ccc(S(=O)(=O)N2CCOCC2)cc1 | -49 | -285 | 0 | 55* | 18 | -123
CC(=O)Oc1cc2c3c(c1)/C(=C1/SC(=S)NC1=O)C(=O)N3C(C)(C)C=C2C | 11 | -22 | -6 | 52* | 10 | -40
CCCCOc1ccc(Br)cc1CSC(=N)N | -13 | 14 | 0 | 17 | x | 105*
Cc1cccc(C(C)C)c1NC(=O)COC(=O)c1cccc(S(=O)(=O)N2CCc3ccccc3C2)c1 | -14 | 17 | 0 | 20 | 16 | 60*
COc1ccc(-c2cc(-c3c(O)c(OC)c4occc4c3OC)[nH]n2)cc1 | 2 | -145 | 2 | -3 | 37 | -98
CCCc1cc(=O)oc2cc(OCC(=O)NCCc3c[nH]c4ccccc34)ccc12 | 4 | 0 | -9 | -7 | 21 | 57*
CC1(C)CC(=O)C2=C(C1)NC(Nc1nc3ccccc3o1)=NC2c1ccccn1 (stereo not drawn) | -7 | 22 | 5 | -3 | -22 | -3
O=[N+]([O-])c1ccc(O)c(/C=N/Nc2ccc(Cl)nn2)c1 | -81* | -42 | 2 | 62* | 40 | -9
O=C(/C=C/c1ccc(Cl)c([N+](=O)[O-])c1)Nc1ccc(NC(=O)c2ccco2)cc1 | 0 | -13 | 2 | 9 | x | 61*
Cc1cc(C(=O)CCl)c(C)n1Cc1ccco1 | 0 | 26 | 11 | 45 | 10 | 62*
CCN=C1S/C(=C\c2cn(C(C)=O)nc2-c2ccccc2)C(=O)N1CC | 2 | -12 | -1 | 28 | 11 | 13
CN(C)CC(CCC(CN(C)C)C(=O)c1ccccc1)C(=O)c1ccccc1 (stereo not drawn) | -61* | 94* | 41* | 90* | x | 109*
COc1ccc(-n2c(-c3cc(-c4ccccc4)sc3N)n[nH]c2=S)cc1 | 20 | -6 | -6 | -38 | 8 | 87*
CC(=O)NS(=O)(=O)c1ccc2sc(C)nc2c1 | 12 | 22 | 0 | 0 | 20 | 9
O=C(NC(=S)Nn1cnc2c(cnn2-c2ccccc2)c1=O)c1ccccc1 | -1 | -6 | 0 | 0 | -5 | -6
CCOc1ccc(S(=O)(=O)N2CCN(C(=O)c3ccc(Cl)c(S(=O)(=O)N4CCOCC4)c3)CC2)cc1 | -1 | 8 | 16 | 38 | x | 22

Assay outcomes as filed in PubChem.
